Test results from PubChem BioAssay AID1220 (Sanford-Burnham Center for Chemical Genomics, 2008).
Hit rate of the full screen: of about 190,000 compounds, about 1,300 (0.68%) were called active. This excerpt belongs to a sample that is enriched for actives. Unmarked numbers belong to inactive results. Rule as the data show it: active = inhibition above about 50%; inactive = the rest.

What follows are compounds tested against Mannose-6-phosphate isomerase (Homo sapiens) (UniProt P34949) (assay: MPI inhibition at elevated mannose 6-phosphate – biochemical, fluorescence intensity, high mannose 6-phosphate, primary screen (AID 1220)). Details: recombinant PMI enzyme, coupled fluorescence intensity; at 20 µM; active compounds read high.
Chain of Mannose-6-phosphate isomerase (Homo sapiens) (P34949 whole entry, looked up): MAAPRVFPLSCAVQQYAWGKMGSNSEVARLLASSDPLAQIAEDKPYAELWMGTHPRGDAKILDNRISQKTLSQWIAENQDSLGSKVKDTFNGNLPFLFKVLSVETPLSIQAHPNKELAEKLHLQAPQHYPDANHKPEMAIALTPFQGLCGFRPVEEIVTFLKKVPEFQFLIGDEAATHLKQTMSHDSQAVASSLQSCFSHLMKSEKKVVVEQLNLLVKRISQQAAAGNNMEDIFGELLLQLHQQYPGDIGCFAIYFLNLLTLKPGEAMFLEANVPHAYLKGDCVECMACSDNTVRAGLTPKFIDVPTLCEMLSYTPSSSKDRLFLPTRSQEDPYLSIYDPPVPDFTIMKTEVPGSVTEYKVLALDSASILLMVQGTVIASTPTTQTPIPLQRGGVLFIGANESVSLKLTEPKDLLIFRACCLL

SMILES	inhibition
O=C1CN2NC(=S)N(c3ccccc3)C2=CN1c1ccc(Cl)cc1	-1.1%
COC(=O)c1cn(C)c2ccc(S(=O)(=O)N3CCOCC3)cc2c1=O	0.8%
Cc1ccc(NC(=O)c2cc(S(=O)(=O)N3CCCCC3)ccc2N2CCOCC2)cc1F	9.5%
CC1(C)Oc2ccc(C(=O)N3CCCCC3)cc2N(CC(=O)NCc2ccccc2)C1=O	107% (active)
CC(C)C(=O)Nc1ncc2c(n1)CC(c1cccs1)CC2=O (stereo unspecified)	4%
C=CC[n+]1c(/C=C2\C=Cc3cc(C)ccc3N2CC)ccc2ccccc21	9%
COc1ccc(Cl)c(NC(=O)Cn2nnc(-c3ccccc3N)n2)c1	-3.6%
CCN(CC)c1ccc(C=Nc2ccc(C#N)cc2)c(O)c1	40.4%
O=C(NC1CCCCC1)N1CCC(c2nc3ccccc3[nH]2)CC1	1.1%
COc1cccc(OC)c1C(=O)NC(=S)Nc1ccc2oc(=O)ccc2c1	10.5%
Cc1ccc(NCc2ccc(Cl)nc2)c(NCc2ccc(Cl)nc2)c1	-88.3%
Cc1ccc(N(C(=O)C2CCCO2)C2C=CS(=O)(=O)C2)cc1Cl (stereo unspecified)	0.2%
CCC(C)(C)n1nnnc1C(c1cc2cc(C)ccc2[nH]c1=O)N1CCCc2ccccc21 (stereo unspecified)	21.8%
COc1ccccc1NC(=O)c1ccc(-c2ccc(Br)cc2)o1	7.4%
CCOC(=O)Cc1c(C)c2c(O)cc(O)cc2oc1=O	33.5%
NS(=O)(=O)c1ccc(CCNC(=O)COC(=O)/C=C/c2ccc(Cl)cc2)cc1	0.2%
Oc1ccc2ccccc2c1C1Nc2cccc3cccc(c23)N1	10.6%
Nc1cc(=O)[nH]c(SCC(=O)Nc2cccc(Cl)c2Cl)n1	4.4%

SMILES	inhibition
CC(C)(C)NS(=O)(=O)c1ccc(OCC(=O)NCCC2=CCCCC2)cc1	1.2%
CC(=O)Nc1ccc(N=Cc2ccc(OCc3ccccc3)cc2)cc1	10.3%
Cc1nc2cc(C)c(C)cc2s1	-8.8%
COc1ccc(C(=O)ON=C2C=C(C)C(=O)C(C)=C2)cc1	40.1%
COc1ccccc1-c1nc2cc3ccccc3cc2nc1-c1ccccc1	50.6% (active)
O=C(CNC(=S)N(CCCN1CCOCC1)Cc1cccs1)N1CCCCCC1	55.1% (active)
Oc1ccc2ccccc2c1CN1CCCC1	67.8% (active)
Nc1nc(SCC(=O)NCCCO)nc2sc3c(c12)CCC3	57% (active)
CSc1nsc(/C=C/Nc2ccc(F)cc2F)c1C#N	21.4%
COc1ccc(NC(=S)Nc2cccc(Cl)c2)cc1OC	61.4% (active)
O=C(Oc1cccc2c(OC(=O)N3CCOCC3)cccc12)N1CCOCC1	2.4%
O=C(Nc1ccc2c(c1)OCCO2)Nc1ccc2c(c1)OCO2	13%
CCOc1cc(NC(=S)Nc2cccc(C)c2)c(OCC)cc1NC(=O)CC(C)C	17.5%
O=C(O)CC1SC(=O)N(Cc2ccccc2)C1=O (stereo unspecified)	8.1%
O=C(NC(=S)Nc1ccccc1N1CCOCC1)c1sc2ccccc2c1Cl	7.5%
O=c1[nH]c2cc3c(cc2cc1CN(Cc1nnnn1CC1CCCO1)C1CCCCC1)OCO3 (stereo unspecified)	5.5%
COc1ccc(C2=NN(c3nc(C)cc(C)n3)C(=O)C2)cc1	51.6% (active)
COc1ccc(C2CC(c3ccc(OC)cc3)n3nc(N)nc3N2)cc1 (stereo unspecified)	10.5%
